Assay results from the supplement of paper PMC11537057.
Counter-ions that a name gives are not always drawn. Screen size: about 1,700 compounds; about 15 (0.9%) showed activity.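 How the source made its calls: active = infection cut by 80% or more with cell growth above 90% in both runs; inactive = the rest.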 Many of the other results were omitted from the sample, so actives are more common in it than they were.

test system: HSV-1 strain 17 YFP-ICP4 in A549; test: HSV-1 infection relative to DMSO (ICP4-YFP per H2B-RFP signal); higher = more viral infection (less antiviral activity), active = hit call of the paper; conditions: 10 µM; 48 h; MOI: 0.1
Description: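 Selleck FDA-approved library (L1300) screened in duplicate at 10 µM on A549 H2B-mRuby cells in 384-well plates, infected with HSV-1 strain 17 YFP-ICP4 at MOI 0.1 one hour before drug addition. Imaged after 2 days at 37°C. Cell growth (H2B-RFP) and infection (ICP4-YFP) are expressed as % of DMSO-treated wells. Hits: growth >90% and infection <20% of DMSO.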

Compound	HSV-1 infection
Cc1c(O)cccc1C(=O)N[C@@H](CSc1ccccc1)[C@H](O)CN1C[C@H]2CCCC[C@H]2C[C@H]1C(=O)NC(C)(C)C [Nelfinavir Mesylate]	9.57% (active)
Cc1c(C(C)C)c(=O)n(-c2ccccc2)n1C [Propyphenazone (4-Isopropylantipyrine)]	98.5% (inactive)
CCCCCCC(=O)O[C@H]1CC[C@H]2[C@@H]3CCC4=CC(=O)CC[C@]4(C)[C@H]3CC[C@]12C [Testosterone Enanthate]	66.7% (inactive)
C=C[C@@H]1C[C@]1(NC(=O)[C@@H]1C[C@@H]2CN1C(=O)[C@H](C(C)(C)C)NC(=O)O[C@@H]1C[C@H]1CCCCCc1nc3ccc(OC)cc3nc1O2)C(=O)NS(=O)(=O)C1CC1 [Grazoprevir]	119% (inactive)
CCCCCCCCCCCCC[N+](C)(C)Cc1ccccc1 [Benzalkonium chloride]	65.3% (inactive)
NC(=O)[C@@H](CCC(F)(F)F)N(Cc1ccc(-c2ncon2)cc1F)S(=O)(=O)c1ccc(Cl)cc1	95.4% (inactive)
CCNC(=O)[C@@H]1CCCN1C(=O)[C@H](CCCN=C(N)N)NC(=O)[C@H](CC(C)C)NC(=O)[C@@H](C)NC(=O)[C@H](Cc1ccc(O)cc1)NC(=O)[C@H](CO)NC(=O)[C@H](Cc1c[nH]c2ccccc12)NC(=O)[C@H](Cc1cnc[nH]1)NC(=O)[C@@H]1CCC(=O)N1 [Alarelin Acetate]	90.9% (inactive)
CC1=C(C(=O)OC(C)C)C(c2cccc([N+](=O)[O-])c2)C(C(=O)OC2CN(C(c3ccccc3)c3ccccc3)C2)=C(N)N1 (stereo not given) [Azelnidipine]	121% (inactive)
O=C1/C(=C2\Nc3ccc(S(=O)(=O)O)cc3C2=O)Nc2ccc(S(=O)(=O)O)cc21 [Indigo carmine]	101% (inactive)
C[C@@H](O)[C@H]1C(=O)N2C(C(=O)O)=C(S[C@@H]3CN[C@H](C(=O)Nc4cccc(C(=O)O)c4)C3)[C@H](C)[C@H]12 [Ertapenem sodium]	109% (inactive)
CCC[C@@H]1C[C@@H](C(=O)N[C@@H]([C@H]2O[C@H](SC)[C@H](O)[C@@H](O)[C@H]2O)[C@H](C)Cl)N(C)C1 [Clindamycin]	83.9% (inactive)
CCC[C@@H]1C[C@@H](C(=O)N[C@@H]([C@H]2O[C@H](SC)[C@H](OP(=O)(O)O)[C@@H](O)[C@H]2O)[C@H](C)Cl)N(C)C1 [Clindamycin Phosphate]	125% (inactive)
CCC[C@@H]1C[C@@H](C(=O)N[C@@H]([C@H]2O[C@H](SC)[C@H](O)[C@@H](O)[C@H]2O)[C@@H](C)O)N(C)C1 [Lincomycin HCl]	15.9% (active)
CCC[C@@H]1C[C@@H](C(=O)N[C@@H]([C@H]2O[C@H](SC)[C@H](O)[C@@H](O)[C@H]2O)[C@@H](C)O)N(C)C1 [Lincomycin Hydrochloride Monohydrate]	86.4% (inactive)
CCC[C@@H]1C[C@@H](C(=O)N[C@@H]([C@H]2O[C@H](SC)[C@H](O)[C@@H](O)[C@H]2O)[C@H](C)Cl)N(C)C1 [Clindamycin HCl]	87.2% (inactive)
